Dicer processing – inhibitors of human Dicer processing of pre-microRNA; Q9UPY3; cat-ELCCA pre-miR-21 Dicer processing, chemiluminescence; active compounds read high; z-score at 25 µM; 6% of 47,000 active; in the data active = z-score above about 3, passing the limit was not always enough;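 also: plate controls were vehicle for no effect and no enzyme for full effect; higher signal means more uncleaved substrate so more Dicer inhibition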
Starred values were filed as active, the others as inactive. This is one part of a sample in which hits are shown more often than they occur.

SMILES | Dicer processing
Cc1ccc(Oc2c(F)c(F)c(Oc3ccc(C)cc3)c(F)c2F)cc1 | -1.3
OC1=C(O)c2nc3cc(F)ccc3nc21 | 3.1*
Cc1cccn2c(=O)c(NC(=O)c3ccc(Cl)cc3)cnc12 | 0.05
S=C(NCc1cccnc1)c1ccccc1 | -0.17
CC1=C(C(=O)Nc2cc(C)ccn2)C(c2ccc3c(c2)OCO3)C2=C(CCCC2=O)N1 (stereo not given) | 1.4
Cc1noc(/C=C/c2ccc(N3CCCC3)cc2)c1[N+](=O)[O-] | 3.3*
CCOC(=O)c1csc(N/N=C/c2ccccc2Cl)n1 | 2.2
COC(=O)CCc1nc2ccccc2nc1OC | 3.5*
CC1(C)Cc2ccccc2C2=C(C(=O)N3CCCC3)C(=O)C(=O)N21 | -1.3
COc1ccc(CC2CCC(=NO)CC2)cc1 (stereo not given) | 2.9
O=C(C1c2ccccc2Oc2ccccc21)N1CCN(c2ccc(F)cc2)CC1 | 2.5
O=S(=O)(Nc1ccc2oc(-c3ccc(Cl)cc3)nc2c1)c1ccccc1 | 4*
Fc1ccccc1-n1c(CCc2nc(-c3ccc(Cl)cc3)no2)n[nH]c1=S | -1.4
CCOC(=O)c1noc(C)c1-c1csc(N/N=C/c2ccccc2)n1 | 0.39
CCSc1nnc2c(n1)OC(C)=Nc1ccc(Br)cc1-2 | 3.4*
CCn1c[n+](CC(O)COc2ccccc2C)c2ccccc21 (stereo not given) | -1.8
Clc1ccc(CNc2nc3ccccc3n2CCN2CCCCC2)cc1 | 3.2*
Oc1ccc(N2Cc3ccccc3C2)cc1 | -2.2
CSc1ccc(CN2CCN(CC3CC=CCC3)CC2)cc1 (stereo not given) | 1.2
COC(=S)Nc1ccc(N2CC(C)OC(C)C2)cc1 (stereo not given) | -0.17
N#Cc1c(-n2ncnc2-c2cccnc2)sc2c1CCCCC2 | -2.8
COC(=O)COc1c(C(=O)OC)sc2ccccc12 | 0.21
CCOC(=O)/C(C#N)=C/C=C(/c1ccc(Cl)cc1)N1CCOCC1 | 0.23
COc1ccc(C2C(C#N)=C(C)NC3=C2C(=O)CC(c2ccc(Cl)cc2)C3)cc1 (stereo not given) | 0.16
CCOC(=O)Nc1c(N)n(C)c(=O)n(C)c1=O | 0.58
SMILES | Dicer processing
COc1ccc(O)c(C2=NN3C(C2)c2cccc(OC)c2OC3c2ccncc2)c1 (stereo not given) | 6.2*
CC1CN(CCO)Cc2ccc(Cl)cc21 (stereo not given) | 3.2*
O=C(C1Sc2nnc(-c3ccccc3)n2NC1c1ccc(Cl)cc1)N1CCCCC1 (stereo not given) | -0.94
O/N=C1/c2ccccc2CCC1Cn1ccnc1 (stereo not given) | -0.24
CCc1nnc(NC(=O)CSc2nnnn2-c2ccccc2)s1 | 1.8
O=C(c1ccncc1)N(c1ccc2oc(=O)sc2c1)S(=O)(=O)c1ccc(F)cc1 | 3.2*
Cc1cc(C)c2[nH]c(C3C(=O)c4ccccc4C3=O)cc(=O)c2c1 | -0.03
CC(=O)N1CCN(c2nc3ccc(Cl)cc3s2)CC1 | -1.1
N=c1c2cnn(-c3ccccc3)c2ncn1/N=C/c1ccc([N+](=O)[O-])cc1 | 0.66
O=C(c1cccnc1)N(c1ccc2oc(=O)sc2c1)S(=O)(=O)c1cccs1 | 6.1*
Cc1cccc(C(=O)Nc2ccccn2)c1 | -1.2
CC(C)=N/N=C1/N=C(c2ccc(Cl)cc2)CS1 | 5.2*
O=[N+]([O-])c1ccsc1SCCO | -1.5
Cc1cc(Nc2ccc(I)cc2F)c2ccccc2n1 | 0.74
O=C(NCc1ccc(Cl)cc1Cl)c1cc2cc(Cl)ccc2[nH]1 | 1.9
Cc1ccc(C)c(Oc2coc3cc(OCC(=O)OCC(C)C)ccc3c2=O)c1 | 1.9
COC(=O)CSc1n[nH]c(=O)[nH]c1=O | 0.14
N/C(CSc1ccc(Cl)cc1)=N\S(=O)(=O)c1ccc(F)cc1F | -0.53
CCOC(=O)/C(C#N)=C/N=C(N/N=C/c1ccc(Cl)cc1)SC | -0.07
Cc1nc2sc(C(=O)c3ccc(Cl)cc3)c(N)c2c(C)c1C | 16
CCCN1C(=O)C2(/C(=C(/O)c3ccc4c(c3)CC(C)O4)C(=O)C(=O)N2CCOC)c2ccccc21 (stereo not given) | 1.4
CN(c1ccc([N+](=O)[O-])cc1Cl)C1CCCCC1 | -1.1
O=C(Nc1nc2ccccc2n1CCN1CCOCC1)C1CCCCC1 | 3
CC(=O)Oc1ccc2c(=O)c(Oc3ccc(Cl)cc3)c(C(F)(F)F)oc2c1 | -0.22
COC(=O)c1ccccc1NC(=S)N(C)N | 1.5
SMILES | Dicer processing
Cc1cc(Nc2ccc(N(C)C)cc2)c2cccc(C)c2n1 | 1.6
CCOC(=O)c1c(NC(=O)CCC(=O)O)sc2c1CCCC2=O | 3*
O=C(c1cnn(-c2ccc(Cl)cc2)c1C(F)(F)F)N1CCN(c2ncnc3ccsc23)CC1 | 0.41
COc1ccc(C2CC(=O)C3=C(C2)Nc2ccccc2NC3c2ccccc2)cc1 (stereo not given) | 3.5*
COc1cc(N=C(N)N=C(N)N)cc(OC)c1 | 0.32
Cc1ccc(CC2CC(=O)N(c3ccncc3)C2=O)cc1 (stereo not given) | -0.31
O=C(CSc1nc2ccccc2c(=O)n1-c1cccnc1)c1cccs1 | -0.48
CN1N=C(c2ccccc2)CSC1=Nc1ccccc1Cl | -1.4
CC1(C)CC(=O)c2sc(NC(=O)CCSc3ccccc3)nc2C1 | 2.5
Oc1ccccc1/C=N/c1nc(-c2ccccc2Cl)cs1 | 0.87
CC1=C(C(=O)OCCOC(C)C)C(c2cccs2)C2=C(CC(c3cccs3)CC2=O)N1 (stereo not given) | 4.1*
Brc1ccc(-c2ccc(/C=C/c3nc4ccccc4o3)o2)cc1 | 8.2*
Cc1onc(-c2c(Cl)cccc2Cl)c1NC(=O)NNc1ncccc1-n1cccc1 | 1
Cc1ccccc1-c1nc2c3c4c(sc3ncn2n1)C(C)(C)NC(C)(C)C4 | 0.82
Cc1nnc2n1NC(c1ccc(Cl)cc1)C(C(=O)NCC1CCCO1)S2 (stereo not given) | 2.4
O=C(c1ccc2ccccc2n1)N1CCc2ccccc2C1 | -0.29
NS(=O)(=O)c1ccc(NNC(=O)CC2(CC(=O)O)CCCC2)cc1 | 0.82
Cc1ccc(C2CC(C(F)(F)F)n3ncc(C(=O)NCC4CCCO4)c3N2)cc1 (stereo not given) | 0.63
Cc1ccc(/C(O)=C2\C(=O)C(=O)N(CCCN3CCOCC3)C2c2ccc(Cl)cc2)cc1 (stereo not given) | -0.65
Fc1ccc(Oc2ccnc3cc(Cl)ccc23)cc1 | -0.22
CN1CCC(c2ccc(Cl)s2)=N1 | 0.65
Cc1ccc(-c2nnc3n2N=C(c2c[nH]c4ccccc24)CS3)cc1 | 1.6
CC(=O)CSc1nc(SCC(C)=O)c2cnc(N3CCCC3)nc2n1 | -1.5
O=C(c1cc2n(n1)C(C(F)(F)F)CC(c1ccc(Br)cc1)N2)N1CCOCC1 (stereo not given) | 5*
CN1CCN(c2cc(-c3ccccc3)nc3ccccc23)CC1 | 0.36
CCCCN1C(=O)C2(/C(=C(/O)c3ccc(OC)c(C)c3)C(=O)C(=O)N2CCOC)c2ccccc21 (stereo not given) | 0.24
O=[N+]([O-])C1=Cc2ccccc2OC1c1ccccc1Cl (stereo not given) | 2.5
COc1cc2nc(-c3ccccc3)oc(=O)c2cc1OC | -0.18
